High-throughput results: PubChem, several laboratories
Shown are actives, neighbours in structure and some others; about 1.7% of the full set was active somewhere.
PfHsp40 rescue: restores yeast growth despite PfHsp40 toxicity; S. cerevisiae expressing PfHsp40, growth rescue, ATP luminescence; growth rescue, % at 12.5 µM; 0.68% of 340,000 active; AID 504582; in the data active = growth rescue above about 28%, passing the limit was not always enough;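 also: yeast W303a lacking pdr1 and pdr3 grown in galactose medium; growth measured after three days at 30 °C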
RecA intein inh: blocks M. tuberculosis RecA intein splicing. P9WHJ3. 0.75% of 290,000 active. inhibition, % (concentration not given with the values). cell-free RecA intein splicing, fluorescence; in the data active = inhibition above about 30%
Target sequence (P9WHJ3 whole entry, looked up): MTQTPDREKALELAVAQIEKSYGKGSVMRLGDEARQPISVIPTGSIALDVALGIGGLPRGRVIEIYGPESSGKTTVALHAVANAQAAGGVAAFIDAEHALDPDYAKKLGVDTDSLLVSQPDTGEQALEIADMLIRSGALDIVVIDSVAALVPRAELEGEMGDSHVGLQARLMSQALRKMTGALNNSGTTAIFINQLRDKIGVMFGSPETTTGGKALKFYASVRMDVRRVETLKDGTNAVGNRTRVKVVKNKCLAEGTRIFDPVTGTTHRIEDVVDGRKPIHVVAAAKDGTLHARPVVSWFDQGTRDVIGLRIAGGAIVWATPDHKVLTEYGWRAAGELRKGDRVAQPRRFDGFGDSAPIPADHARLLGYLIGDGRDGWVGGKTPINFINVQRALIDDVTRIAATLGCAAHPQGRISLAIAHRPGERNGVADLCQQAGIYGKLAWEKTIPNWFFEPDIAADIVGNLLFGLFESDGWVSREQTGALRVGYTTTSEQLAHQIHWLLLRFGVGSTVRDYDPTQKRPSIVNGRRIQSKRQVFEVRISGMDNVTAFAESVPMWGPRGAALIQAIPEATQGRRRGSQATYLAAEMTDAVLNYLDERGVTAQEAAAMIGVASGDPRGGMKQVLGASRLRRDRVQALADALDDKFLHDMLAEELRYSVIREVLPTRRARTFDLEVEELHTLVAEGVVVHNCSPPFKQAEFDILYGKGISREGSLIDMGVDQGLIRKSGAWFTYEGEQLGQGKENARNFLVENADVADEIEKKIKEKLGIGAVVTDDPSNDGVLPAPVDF
Mtb hypoxia rep: reduces hypoxia-regulated biosensor signal in M. tuberculosis; M. tuberculosis hypoxia-regulated fluorescent reporter, fluorescence; fluorescence inhibition, % (concentration not given with the values); AID 1159583; 0.1% of 300,000 active; in the data active = fluorescence inhibition mostly above about 23%, no sharp cut-off; inactive = mostly below about 17%
Mtb betalactam: beta-lactam sensitization of Mtb H37Rv | M. tuberculosis H37Rv growth with meropenem, percent inhibition | inhibition, % at 25 µM | 0.27% of 330,000 active | AID 434955;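 also: growth measured after seven days incubation then overnight dye step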
CCHFV vOTU inh: CCHFV vOTU protease inhibition; 0.55% of 370,000 active; inhibition, % at 11.5 µM; Pep-AMC fluorescence; in the data active = inhibition above about 30%
GFP chromophore: counter-screen GFP chromophore formation inhibition; shares compounds with RecA intein inh; cell-free GFP chromophore formation, fluorescence; EC50, µM; 83% of 2,100 active
Numbers stand for hits; - = inactive; ? = inconclusive; . = no result given. Unless noted, no rule for the calls is given here.

SMILES | PfHsp40 rescue | RecA intein inh | Mtb hypoxia rep | Mtb betalactam | CCHFV vOTU inh | GFP chromophore
O=C(O)c1nc(Cl)c(Cl)c(NN=Cc2ccccc2C(F)(F)F)c1Cl | . | . | - | . | . | .
Cc1noc2ncnc(Sc3ccc(Br)cc3)c12 | - | 36.5 | - | - | - | 31.5
CN(C)c1ccc(C=NN2C(=O)c3ccccc3C2=O)cc1 | . | . | - | . | . | .
COCCNCC(=O)Nc1ccc(C)c(S(=O)(=O)N2CCCCC2)c1 | - | - | - | - | - | .
Cc1cc(NC(=O)c2ccco2)ccc1-n1cnnn1 | - | . | - | - | - | .
O=C(Cc1ccccc1)NC1(O)C(=O)c2ccccc2C1=O | - | 66 | . | - | - | 11
Cc1ccccc1C=NNc1nc2ccccc2c(=O)n1O | . | . | - | . | . | .
CCOc1ccc(C=NNC(=O)c2nnn(-c3nonc3N)c2-c2cccs2)cc1 | . | . | - | . | . | .
Cc1cccc(CS(=O)(=O)c2ncc(Cl)c(C(=O)Nc3c(C)cccc3C)n2)c1 | - | 46.2 | . | - | - | 9.94
CCN(CC)c1ccc(S(=O)(=O)N2CCOCC2)cc1NC(=O)CSc1nncs1 | - | - | - | - | . | .
C#CCOc1ccc(OC)cc1C(c1c(C)[nH][nH]c1=O)c1c(C)[nH][nH]c1=O | - | 94.9 | - | - | . | 0.413
CC1CN(C(C)CO)C(=O)c2cc(NC(=O)C3CC3)ccc2OC1CN(C)C(=O)Nc1ccccc1 (stereo unspecified) | . | . | - | . | . | .
Cc1[nH]nc2c1C(c1cccs1)C(C#N)=C(N)O2 (stereo unspecified) | - | 54.0 | - | - | - | 34.2
Cc1c(/C=N/Nc2nc3ccccc3[nH]2)c2ccccc2n1C | - | 38.9 | . | - | - | 12
COc1cc(/C=C/C(=O)OCC(=O)Nc2ccccc2Sc2ccc(Cl)cc2)ccc1O | - | 35.5 | - | - | - | -
CCCCCCCCN1C(=O)[C@@H](CC(=O)NCCCC)C[C@@]2(C(=O)OC)C1=C[C@H](COCc1ccccc1)O[C@@H]2C | . | . | . | . | - | .
CCOC(=O)c1nnc(-c2ccccc2)nc1Sc1c(Cl)cccc1Cl | - | 54.2 | . | - | - | 37.6
Cc1ccc(SCc2[nH]nc3c2C(c2ccco2)C(C#N)=C(N)O3)cc1 (stereo unspecified) | - | 73 | - | - | - | 25
C#CCOCCOCCOCCNc1nc(N2CCN(C(=O)CCCCCCCCCCNC(=O)C(CO)n3cc(CCCSC)nn3)CC2)nc(N2CCN(C(=O)CCCCCCCCCCNC(=O)C(CCC(=O)O)n3cc(CCCCCN)nn3)CC2)n1 (stereo unspecified) | . | . | - | . | . | .
O=C(Cc1cc(=O)[nH][nH]1)N/N=C/c1cccc(Cl)c1Cl | - | 94.4 | . | - | - | 10.5
Cc1[nH]n(-c2ccccc2)c(=O)c1Sc1ccc(Cl)cc1 | - | 57.3 | - | - | - | 20
COc1ccc(C(=O)Nc2ccc(F)cc2F)cc1OC | - | - | - | - | - | .
O=C(Nc1ccccc1)Nc1ccc(O)c2ccccc12 | . | 60.0 | - | - | . | 3.01
O=C(Nc1ccc2nc3n(c(=O)c2c1)CCCCC3)c1c(F)ccc([N+](=O)[O-])c1F | - | 60 | . | - | - | 25
CC1CCC(=O)N(CCSc2ccc(Br)cc2)CC1 (stereo unspecified) | . | . | - | . | . | .
SMILES | PfHsp40 rescue | RecA intein inh | Mtb hypoxia rep | Mtb betalactam | CCHFV vOTU inh | GFP chromophore
CCOc1cc(/C=C2\C(=O)N(c3ccc(C(N)=O)cc3)N=C2C)ccc1OC(=O)c1cccs1 | - | 94.1 | - | - | . | 3.35
COc1ccc(C=NNC(=O)C2c3ccccc3-c3ccccc32)cc1 | . | . | - | . | . | .
c1cncc(CNc2ncnc3sc4c(c23)CCCC4)c1 | - | 36 | - | - | - | -
O=C(O)c1ccc(N2C(=O)/C(=C/c3ccc(-c4ccc([N+](=O)[O-])cc4)o3)C=C2c2ccccc2)cc1 | - | 32.2 | . | - | . | -
Clc1ccc(CSC(Cn2ccnc2)c2ccc(Cl)cc2Cl)cc1 (stereo unspecified) | 146.7 | 41.7 | . | - | - | 23.1
CCS(=O)(=O)c1ncc(Cl)c(C(=O)Nc2ccc(S(=O)(=O)N(C)c3ccccc3)cc2)n1 | - | 97.1 | . | - | - | 1.64
COc1ccc(Nc2ccc(OC)cc2)cc1 | . | 50.5 | - | - | - | -
C=CCOC(=O)C1=CC(c2ccc(C(F)(F)F)cc2)CC(OCCCCO)O1 (stereo unspecified) | . | . | - | . | . | .
C(=Cc1ccccc1)CSc1nnc(-c2ccccn2)n1Cc1ccco1 | . | . | - | . | . | .
COC(=O)[C@@]1(Cc2ccc(F)cc2)C2c3cc(C(=O)N(C)C)n(CCc4ccccn4)c3CC2CN1C(=O)c1ccccc1 (stereo partly specified) | . | . | - | . | . | .
Cc1ccc(S(=O)(=O)N[C@@H](Cc2ccccc2)C(=O)CCl)cc1 | ? | 92.6 | . | - | - | 1.86
CCOc1ccc(N2C(=O)/C(=C\c3ccc(OC)c(O)c3)S(=O)(=O)C2c2cccc([N+](=O)[O-])c2)cc1 (stereo unspecified) | - | 81.7 | - | - | - | 14.3
O=C(Nc1ccc(S(=O)(=O)Nc2ccc(F)cc2)cc1)c1ccc(CN2CCOCC2)cc1 | - | - | - | - | - | .
COc1cccc(-c2cc(=O)[nH][nH]2)c1 | - | 97.9 | - | - | - | 2.18
O=C(c1ccc(Oc2ccc(C(F)(F)F)cn2)cc1)N1CCN(c2ccccc2)CC1 | - | - | - | - | - | .
COc1cc(C(c2c(C)[nH][nH]c2=O)c2c(C)[nH][nH]c2=O)cc(Br)c1OC | - | 99.2 | - | - | - | 0.633
Cc1cccc(C)c1NC(=O)c1nc(S(=O)(=O)Cc2ccccc2)ncc1Cl | 98.0 | 35.6 | . | - | - | 16.7
CCC1CCCC1=NNC(=O)c1ccccc1Cl (stereo unspecified) | . | . | - | . | . | .
CC1=C(CC(=O)c2ccc(Cl)cc2)C(=O)c2ccccc2C1=O | - | 68.4 | - | - | - | 11.3
CCN(CC)c1ccc2c(c1)CCCN2 | . | 33.3 | . | - | . | -
CCOc1c2ccc(C(=O)NC(C)C3CCCCC3)cc2nn1CC (stereo unspecified) | . | . | - | . | . | .
O=C1CC(CC(=O)N/N=C/c2ccccc2[N+](=O)[O-])=NN1 | - | 90.1 | . | - | - | 7.29
CCOC1OC(C(=O)NC2CC2)=CC(C2CC2)C1CCCO (stereo unspecified) | . | . | - | . | . | .
CCCc1nnc(NC(=O)c2nc(S(=O)(=O)Cc3cccc(C)c3)ncc2Cl)s1 | - | 85.4 | . | - | - | -
O=[N+]([O-])c1cncc([N+](=O)[O-])c1Nc1cccc(O)c1 | - | 46.1 | . | - | - | 15.6
CC1=NN(Cc2ccccc2)C(=O)C1C(c1ccccc1)C(C#N)C#N (stereo unspecified) | - | 87.5 | - | - | - | 8.7
Cc1ccc(C)c(NC(=O)CSc2sc3c(O)cc(=O)[nH]c3c2C#N)c1 | - | - | - | - | - | .
CCOc1cccc(-c2cc(=O)[nH][nH]2)c1 | - | 96.8 | - | - | - | 2.53
COc1ccccc1C=NNc1cc(N(C)C)nc(N(C)C)n1 | . | . | - | . | . | .
C[C@@H]1CN(c2ccc(N3CCN(C(=O)OC(C)(C)C)C[C@H]3C)cc2C#N)C[C@H](C)O1 | . | . | . | . | - | .
